HT1080 IDH1KD tx – HT-1080 IDH1 knockdown cell toxicity (counter line). HT-1080 IDH1 knockdown viability, ATP luminescence, 48 h. Potency, µM (titrated, usually from 46.1 µM), hits mostly cytotoxic. 360,000 tested, 2% active
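HT-1080-IDH1KD cells (IDH1 knocked down), 750/well in RPMI with 5% FBS, treated with compound 48 h at 37 degrees C. Viability by CellTiter-Glo luminescence, normalised to DMSO and no-cell wells; concentration-response curves classed.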
KB-3-1 cytotox – kills parental KB-3-1 adenocarcinoma cells. KB-3-1 viability, CellTiter-Glo ATP luminescence, 72 h. Potency, µM (top dose mostly 46.1 µM), hits mostly cytotoxic. 400,000 tested, 1.4% active. AID 1347075; note: nearly all actives have a fitted effect of over 60% in size
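Screening of KB-3-1 cells (DMEM, 10% FBS, phenol-red free) ran from lowest to highest compound concentration; after 72 h at 37 °C viability was read luminescently and curves fitted.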
MCF10A rerep – inducers of DNA re-replication in MCF 10A breast cells. MCF 10A DNA re-replication, Hoechst nuclear intensity, 48 h. Potency, µM (doses to about 46.1 µM), usual class: activators. 350,000 tested, 2.9% active; note: nearly all actives have a fitted effect of over 50% in size
SW480 rerep – induces DNA re-replication in SW480 colon adenocarcinoma cells | SW480 DNA re-replication, Hoechst DNA content imaging, 48 h | Potency, µM (series often up to 46.1 µM), most hits filed as activators | 340,000 tested, 1.8% active; note: nearly all actives have a fitted effect of over 55% in size
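Hoechst fluorescence of nuclei (405 nm excitation, 500-530 nm emission) measured by plate-scanning imager after 48 hr compound exposure at 37 C; re-replication scored as increased number of nuclei with elevated intensity.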
KB-V1 MDR tox – kills drug-selected multidrug resistant KB-V1 cells; 400,000 tested, 3.4% active; KB-V1 MDR cells viability, CellTiter-Glo, 72 h; Potency, µM (top dose mostly 46.1 µM), usual class: cytotoxic; note: nearly all actives have a fitted effect of over 60% in size
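KB-V1, DMEM (no phenol red) + 10% FBS; cpd pin-transferred, titration series; 72 h, 37 degrees C; CellTiter-Glo, luminescence. Data normalized, curve-fit.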
HT1080NT lethal – kills 2HG-producing HT-1080-NT fibrosarcoma cells. Potency, µM (doses to about 46.1 µM), usual class: cytotoxic. HT-1080-NT fibrosarcoma viability, CellTiter-Glo ATP luminescence, 48 h. 360,000 tested, 1.6% active. AID 686970;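 note: NT is the 2HG producing partner of a matched IDH1 knockdown line; nearly all actives have a fitted effect of over 55% in size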
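750 cells/well, RPMI + 5% FBS; 2 h settle, compound pin-transfer, 48 h at 37 degrees C. CellTiter-Glo 10 min RT, luminescence. Normalized to DMSO and media-only wells.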
Hits are given with their value; ! = a repeat was not active. Compounds with a hit are over-represented: about 8% of the library has one in this group of screens. Calls come from the whole dose curve; as a rule, active = well fitted curve in the direction sought with a large enough effect; inconclusive = small, poorly fitted or top-dose-only effect, or another doubt; inactive = no such curve, though single readings can be large; an effect the other way counts as inactive or inconclusive.

`O=C(N/N=C/c1cccs1)c1cc(-c2cccc3ccccc23)n[nH]1` gave HT1080 IDH1KD tx inconclusive, KB-3-1 cytotox inconclusive, MCF10A rerep 23µM, SW480 rerep inconclusive, KB-V1 MDR tox inconclusive and HT1080NT lethal inconclusive.
COCCNC(=O)C1CCCN(C(=O)c2ccc3c(c2)C(C)(C)CCC3(C)C)CC1 (stereo not given) was read as HT1080 IDH1KD tx inactive, KB-3-1 cytotox inactive, KB-V1 MDR tox inactive and HT1080NT lethal inactive.
Screening COc1ccc(CCn2c(=N)c(C(=O)NC3CCCC3)cc3c(=O)n4ccccc4nc32)cc1OC returned HT1080 IDH1KD tx inactive, KB-3-1 cytotox inconclusive, MCF10A rerep 16µM, SW480 rerep inconclusive, KB-V1 MDR tox inactive and HT1080NT lethal inactive.
For O=C(Nc1ccc(C(F)(F)F)cc1)c1cccnc1N1CCOCC1 the results were HT1080 IDH1KD tx inconclusive, KB-3-1 cytotox inactive, MCF10A rerep inactive, SW480 rerep inactive, KB-V1 MDR tox 16.4µM and HT1080NT lethal inactive.
O=C1Nc2c(c(=O)[nH]c(=O)n2-c2ccc(Cl)cc2)C1(NS(=O)(=O)c1ccccc1)C(F)(F)F (stereo not given) was read as KB-3-1 cytotox inactive and KB-V1 MDR tox inconclusive.
For Cc1cc(C(=O)Nc2ccc(C(C)C)cc2)c2c(C)nn(-c3ccccc3)c2n1 the results were KB-3-1 cytotox inactive and KB-V1 MDR tox inconclusive.
Screening CN[C@H]1CCc2cc(OC)c(OC)c(OC)c2-c2ccc(N(C)CC(OC)OC)c(=O)cc21 returned HT1080 IDH1KD tx inconclusive, KB-3-1 cytotox 2.6µM, MCF10A rerep inactive, SW480 rerep inconclusive, KB-V1 MDR tox inconclusive and HT1080NT lethal 4.1µM.
`COc1ccc(CCn2c(N)c(C#N)c3nc4ccccc4nc32)cc1OC` gave HT1080 IDH1KD tx inactive, KB-3-1 cytotox inactive, MCF10A rerep inconclusive, SW480 rerep inconclusive, KB-V1 MDR tox inconclusive and HT1080NT lethal inactive.
`N#Cc1ccsc1NC(=O)CN(Cc1ccccc1)Cc1ccccc1` gave HT1080 IDH1KD tx inactive, KB-3-1 cytotox inconclusive, MCF10A rerep inconclusive, SW480 rerep inactive, KB-V1 MDR tox 10.3µM and HT1080NT lethal inactive.
NC(=S)NN=Cc1nccc2ccccc12 was read as HT1080 IDH1KD tx inconclusive, KB-3-1 cytotox inconclusive, MCF10A rerep inconclusive, SW480 rerep 2.9µM, KB-V1 MDR tox inactive and HT1080NT lethal 4.1µM.
Screening CN(C)c1ccc(/C=C/c2ccnc3c(-c4ccccc4)cccc23)cc1 returned KB-3-1 cytotox inactive and KB-V1 MDR tox inconclusive.
For Cc1cccc(N2CCN(C(=O)CC(NC(=O)c3ccccc3Cl)c3ccccc3)CC2)c1C (stereo not given) the results were HT1080 IDH1KD tx inactive, KB-3-1 cytotox inactive, MCF10A rerep inconclusive, SW480 rerep inconclusive, KB-V1 MDR tox inactive and HT1080NT lethal inactive.
Cc1cccc(-c2cnn(-c3ccccc3)c2N)c1 was read as HT1080 IDH1KD tx inactive, KB-3-1 cytotox inactive, MCF10A rerep inactive, SW480 rerep 18µM, KB-V1 MDR tox inactive and HT1080NT lethal inactive.
O=C(NCCc1c[nH]c2ccccc12)C1CCC(Cn2c(=S)[nH]c3ccccc3c2=O)CC1 (stereo not given) was read as HT1080 IDH1KD tx inconclusive, KB-3-1 cytotox inconclusive, MCF10A rerep inconclusive, SW480 rerep inactive, KB-V1 MDR tox 15µM and HT1080NT lethal inactive.
Screening Cc1cc(C)c(C(=O)/C=C/c2cccs2)c(=O)[nH]1 returned HT1080 IDH1KD tx inactive, KB-3-1 cytotox inactive, MCF10A rerep inconclusive, SW480 rerep inactive, KB-V1 MDR tox inconclusive and HT1080NT lethal inactive.
`Clc1ccc2c(c1)[C@H]1OCC[C@H]1[C@@H](c1ccco1)N2` gave HT1080 IDH1KD tx inactive, KB-3-1 cytotox inactive, MCF10A rerep inactive, SW480 rerep inactive, KB-V1 MDR tox inactive and HT1080NT lethal inactive.
Screening O=C(C[C@H]1C(=O)N(c2ccccc2)C[C@@H]1Cc1ccccc1)Nc1ccccc1 returned HT1080 IDH1KD tx inactive, KB-3-1 cytotox 23µM!, KB-V1 MDR tox 9.2µM! and HT1080NT lethal inactive.
Screening CCCN1CCN(CCCNC(=O)c2cc3c(s2)-c2ccccc2OC3)CC1 returned HT1080 IDH1KD tx inconclusive, KB-3-1 cytotox inactive, MCF10A rerep inactive, SW480 rerep inconclusive, KB-V1 MDR tox inconclusive and HT1080NT lethal 23µM.
`CC(=O)c1c(C)oc2ccc(N(C(=O)Oc3ccccc3)S(=O)(=O)c3ccc(Cl)cc3)cc12` gave KB-3-1 cytotox inactive and KB-V1 MDR tox inactive.
COC(=O)c1ccc(Cl)cc1NC(=O)NCc1c(-n2cccc2)sc2c1CCCC2 was read as KB-3-1 cytotox inactive and KB-V1 MDR tox inactive.
`Cc1cc(C)cc(OCc2ccc(C(=O)N3N=C(C(F)F)CC3(O)C(F)F)o2)c1` (stereo not given) gave HT1080 IDH1KD tx inactive, KB-3-1 cytotox inactive, MCF10A rerep 23.1µM, SW480 rerep inactive, KB-V1 MDR tox inconclusive and HT1080NT lethal inactive.
Cc1cc(NC(=O)/C(C#N)=C/c2ccc(-c3ccc(SC(F)F)cc3)o2)n(-c2ccccc2)n1 was read as HT1080 IDH1KD tx inactive, KB-3-1 cytotox inactive, MCF10A rerep 5.8µM, SW480 rerep inconclusive, KB-V1 MDR tox inactive and HT1080NT lethal inactive.
`O=C(O)CC[C@@H](C(=O)O)N1C(=O)c2ccccc2C1=O` gave HT1080 IDH1KD tx inactive, KB-3-1 cytotox inactive, MCF10A rerep inactive, SW480 rerep inactive, KB-V1 MDR tox inactive and HT1080NT lethal inactive.
CCc1ccc2nc(N(CCCN(C)C)C(=O)c3ccc(C(=O)c4ccccc4)cc3)sc2c1 was read as HT1080 IDH1KD tx inconclusive, KB-3-1 cytotox 23.1µM, MCF10A rerep inconclusive, SW480 rerep inactive, KB-V1 MDR tox inactive and HT1080NT lethal inconclusive.
Screening Cc1cccc(C)c1-n1ncc(C(=O)NCCCN2CCC(C)CC2)c1C1CCN(C(=O)OC(C)(C)C)CC1 returned KB-3-1 cytotox inconclusive and KB-V1 MDR tox inactive.
For CS(=O)(=O)N1N=C(c2ccco2)CC1c1ccc(Cl)cc1 (stereo not given) the results were HT1080 IDH1KD tx inactive, KB-3-1 cytotox inactive, MCF10A rerep inactive, SW480 rerep inactive, KB-V1 MDR tox 16.4µM and HT1080NT lethal inactive.
For CC(C)Cn1c(SCC(=O)N2CC(=O)Nc3ccccc32)nc2ccccc21 the results were HT1080 IDH1KD tx inactive, KB-3-1 cytotox inactive, MCF10A rerep inactive, SW480 rerep inconclusive, KB-V1 MDR tox 10.3µM and HT1080NT lethal inactive.
COC(=O)C(NC(=O)c1ccccc1)c1ccccc1 (stereo not given) was read as HT1080 IDH1KD tx inactive, KB-3-1 cytotox inactive, MCF10A rerep inactive, SW480 rerep inactive, KB-V1 MDR tox inactive and HT1080NT lethal inactive.
